Results from PubChem BioAssay AID1861 (The Scripps Research Institute Molecular Screening Center, 2009).
Among all 290,000 compounds or so, about 3,100 (1.1%) were called active. This excerpt belongs to a sample that is enriched for actives. A number with no mark means an inactive call. No stated cut-off is given here; in the data, active means inhibition above about 16% (passing the limit was not always enough); inactive means the rest.

Target: Neuropeptides B/W receptor type 1 (Homo sapiens) (UniProt P48145)
Sequence (P48145 whole entry, looked up): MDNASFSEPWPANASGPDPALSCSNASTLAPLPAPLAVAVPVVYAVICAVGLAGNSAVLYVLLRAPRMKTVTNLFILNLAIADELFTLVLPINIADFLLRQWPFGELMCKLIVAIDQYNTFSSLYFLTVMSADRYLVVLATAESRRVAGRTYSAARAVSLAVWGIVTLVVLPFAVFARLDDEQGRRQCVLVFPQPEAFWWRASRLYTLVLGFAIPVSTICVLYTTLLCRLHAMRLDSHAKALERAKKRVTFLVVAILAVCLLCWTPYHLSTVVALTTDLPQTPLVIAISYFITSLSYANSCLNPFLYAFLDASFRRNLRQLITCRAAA
Assay: GPR7 receptor antagonists, primary screen, cell-based, fluorescence, single concentration (AID 1861);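 further: cells stimulated with the agonist NPW; 0% = agonist with vehicle and 100% = vehicle without agonist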
Settings: GPR7-expressing cells, fluorescence antagonist assay; at 4.4 µM; hits give high values

Row | SMILES | inhibition
1 | O=C(COC(=O)c1ccc(F)cc1)Nc1nc2ccc([N+](=O)[O-])cc2s1 | -8.84%
2 | Cc1ccccc1CN1C[C@@H]2C[C@@H](c3ccc4nsnc4c3)N3CCC[C@@]23C1=O | -4.53%
3 | COC(=O)CN1C(=O)[C@H]2[C@@H](/C=C/c3ccccc3)N3C(=O)CN(CC4CC4)C(=O)[C@@]3(Cc3ccccc3)[C@H]2C1=O | -2.59%
4 | O=C(CN1C(=O)S/C(=C\c2ccccc2F)C1=O)NCCCn1ccnc1 | -12%
5 | CCCOc1cccc(C(=O)Nc2ccccc2C(=O)N2CCN(C)CC2)c1 | -9.32%
6 | COc1cccc2[nH]c(C(=O)NCCc3ccccc3)cc12 | -9.64%
7 | COc1ccc(CN(C)C(=O)Cc2ccsc2)c(OC)c1OC | 8.02%
8 | O=C(COC(=O)C1CCCCC1)Nc1ccc([N+](=O)[O-])cc1 | 23.9%
9 | O=C(CCc1ccccc1)Nc1ccc(NC(=O)C2CCCCC2)nc1 | 14%
10 | O=C(NCc1ccc2c(c1)OCO2)C(=O)NCC1OCCN1S(=O)(=O)c1ccc(F)cc1 (stereo unspecified) | -11.7%
11 | Cc1ccc(O)c(NC(=S)NC(=O)COc2ccc(Br)cc2)c1 | 89.1% (active)
12 | C=CCn1c(CNS(=O)(=O)c2ccc(Br)cc2)nnc1SC | -2.9%
13 | CC(=O)OC(C(=O)NC1CCCCC1)c1ccccc1 (stereo unspecified) | -8.98%
14 | O.O.O.O=S(=O)([O-])OC[C@H]1O[C@@H](O[C@]2(COS(=O)(=O)[O-])O[C@H](OS(=O)(=O)[O-])[C@@H](OS(=O)(=O)[O-])[C@@H]2OS(=O)(=O)[O-])[C@H](OS(=O)(=O)[O-])[C@@H](OS(=O)(=O)[O-])[C@@H]1OS(=O)(=O)[O-].[Al] | -11%
15 | O=C(COc1ccc(S(=O)(=O)NCc2ccccc2)cc1)N1CCOCC1 | 4.86%
16 | O=C(COc1ccc(Cl)cc1Cl)NCCCNC(=O)c1cnccn1 | -1.6%
17 | Cc1ccccc1Nc1nnc(SCC(=O)c2cc3ccccc3o2)s1 | 28% (active)
18 | O=C1c2ccccc2C(Nc2ccc3c(c2)OCCO3)N1Cc1ccco1 (stereo unspecified) | 17.6% (active)
19 | COc1ccccc1OCCOc1ccc(/C=C2\C(=N)N3N=C(C)SC3=NC2=O)cc1 | 21%
20 | Cc1ccc2c(=O)oc(N(C)C)nc2c1 | 9.69%
21 | Cc1ccccc1C(=O)OC1OC(=O)C(Cl)=C1Nc1ccccc1 (stereo unspecified) | 0.02%

Row | SMILES | inhibition
22 | COc1ccc2c(CC(=O)N3CCc4cc(OC)c(OC)cc4C3)coc2c1 | 20.9% (active)
23 | Cc1ccc2[nH]c3c(c2c1)CN(C(=O)CN1CCN(c2ccccc2)CC1)CC3 | 3.49%
24 | O/N=C(\C[n+]1ccccc1)c1ccc(Br)cc1 | 5.69%
25 | Cc1ccc(N2C(=O)C3C4C=CC(CC4)C3C2=O)cc1Cl (stereo unspecified) | -5.89%
26 | CCOCC(=O)Nc1ncc(S(=O)(=O)c2ccc([N+](=O)[O-])cc2)s1 | 19.5% (active)
27 | C/C(=N\NC(=O)c1cccc([N+](=O)[O-])c1)c1cccnc1 | -13.8%
28 | Cc1ccc(S(=O)(=O)N2CCC(C(=O)N[C@@H](C)C(=O)NCc3ccco3)CC2)cc1 | 2.63%
29 | Clc1ccc(N/N=C/c2cccs2)nn1 | -9.79%
30 | Cc1cc(C(=O)COC(=O)c2cccs2)c(C)n1-c1c(C)n(C)n(-c2ccccc2)c1=O | -14.8%
31 | Cc1cccc(-n2c(SCC(=O)Nc3cccc(S(=O)(=O)NC4=NCCCCC4)c3)nc3ccccc3c2=O)c1C | 27.4% (active)
32 | O=C(O)c1ccc(S(=O)(=O)N2CCOCC2)o1 | 1.56%
33 | CCC(C(=O)Nc1ccc(C(C)C)cc1)c1ccccc1 (stereo unspecified) | 55.6% (active)
34 | O=C(CSCc1ccc([N+](=O)[O-])cc1)Nc1cccc(C(=O)Nc2ccccc2C(=O)O)c1 | -8.22%
35 | CC(=O)Nc1ccc(CN2CCC(Oc3ccc(C(=O)N4CCCC4)cc3)CC2)cc1 | -2.18%
36 | CCN1CCN(c2ccc(S(=O)(=O)N3CCCCC3)cc2NC(=O)Cc2c(Cl)cccc2Cl)CC1 | 1.74%
37 | OC(COc1ccc2ccccc2c1)CN1CCOCC1 (stereo unspecified) | -2.78%
38 | COc1ccc(NC(=O)c2cc(-c3ccc(C)cc3)on2)cc1 | -12.6%
39 | COC(=O)c1cc(S(=O)(=O)Nc2ccc(C)c(F)c2)c[nH]1 | 4.7%
40 | CCOCCCNC(=O)C(NC(=O)CNC(=O)c1ccccc1)c1ccc(OC)cc1 (stereo unspecified) | -6.22%
41 | CC1(C)CC(N(Cc2ccccc2)C(=O)Cc2ccccc2)CCO1 (stereo unspecified) | -11.1%
42 | CC(NS(=O)(=O)c1ccc(Br)cc1)C(=O)NCC1CCCO1 (stereo unspecified) | -6%

Row | SMILES | inhibition
43 | Cc1cc(Cl)ccc1OCCCC(=O)Nc1cccc(-n2cnnn2)c1 | 37.4% (active)
44 | CCOc1ccc(C(=O)NC(=S)Nc2ccc(N3CCOCC3)c(Cl)c2)cc1[N+](=O)[O-] | 21% (active)
45 | O=C(CN1CCc2cc3c(cc2C1)OCCCO3)Nc1ccccc1 | -5.17%
46 | O=C1CCC([N+](=O)[O-])C(c2ccccc2Br)N1 (stereo unspecified) | -13.4%
47 | CCc1ccccc1N(CC(=O)NCCSCc1ccco1)S(C)(=O)=O | -3.47%
48 | Cc1ccccc1NC(=S)NC(=O)Cc1ccc(Cl)cc1 | 56.5% (active)
49 | COCCn1nnnc1C(c1cc2ccc(OC)cc2[nH]c1=O)N1CCc2ccccc2C1 (stereo unspecified) | 17.6%
50 | CCOc1cc(/C=C/c2nc3ccccc3c(=O)[nH]2)cc(Br)c1OC | 19%
51 | O=C(Nc1ccc(Br)cc1F)C1CC(=O)N(C2CCCCC2)C1 (stereo unspecified) | -3.95%
52 | COc1ccc(C(C(O)C(=O)c2c[nH]c3ccccc23)N2CCN(c3ccccc3)CC2)cc1 (stereo unspecified) | 25.7% (active)
53 | O=S1(=O)CCO[C@H]2Cc3ccccc3[C@H]2N1Cc1ccccc1 | -8.66%
54 | CCOC(=O)C1=C(C)NC(C)=C(C(=O)OCC)C1c1ccccn1 | 18.9% (active)
55 | O=C(CC1SC(=Nc2ccccc2)N(Cc2ccccn2)C1=O)Nc1cccc(Cl)c1 (stereo unspecified) | -4.47%
56 | O=C1CCCN2N=C(SCC(=O)Nc3ccc(Br)cc3)SC2=N1 | 4.5%
57 | CC(C)(C)CC(C)(C)NCC(O)COCCOc1ccc(Br)cc1 (stereo unspecified) | 36.9% (active)
58 | CC(C(=O)NC1CCS(=O)(=O)C1)N1C(=O)/C(=C/c2ccc(Cl)cc2)SC1=S (stereo unspecified) | 14.5%
59 | Cc1ccc(NC(=S)N(CCN2CCCCC2)Cc2ccco2)cc1C | 0.11%
60 | C=C(C)C(=O)Nc1cccc(C(C)=O)c1 | -8.07%
61 | Cc1ccc(NC(=O)C/C(N)=N/O)cc1Cl | -9.83%
